# Source: PubChem BioAssay
# Sampled rows, rich in hits. Any-hit rate of the full collection: about 6.5%.
# Spn PMK inh – S. pneumoniae PMK inhibitors, primary screen, biochemical, mevalonate pathway, pilot trial included. phosphomevalonate kinase (Streptococcus pneumoniae D39). purified PMK, PK/LDH-coupled NADH absorbance 340 nm. inhibition, % at 10 µM. hit rate 0.49% among 65,000. AID 539, 2006;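 active = top-ranked compounds by inhibition in the single 10 µM screen, taking a fixed number of the strongest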;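 also: 0% = full reaction with DMSO carrier and 100% = background rate without enzyme reaction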
# Spn MK inh – S. pneumoniae MK inhibitors, primary screen, biochemical, PK/LDH-coupled NADH absorbance; mevalonate kinase [Streptococcus pneumoniae D39]; purified MK, PK/LDH-coupled NADH absorbance 340 nm; inhibition, % at 10 µM; hit rate 0.48% among 65,000; AID 555, 2006;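 active = ranked among the strongest by inhibition in the single 10 µM screen, a fixed top-ranked set picked for dose follow-up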
# DPM-DC inhibit – S. pneumoniae DPM-DC inhibitors, primary screen, biochemical, PK/LDH-coupled NADH fluorescence. calls only at 10 µM. hit rate 0.49% among 65,000. diphosphomevalonate decarboxylase (Streptococcus pneumoniae D39). AID 556, 2006. purified DPM-DC;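 active = the 320 compounds with the highest percent inhibition in the single-dose primary screen, excluding strongly autofluorescent ones, cut at about 32% in these data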;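 also: kinetic rate of NADH fluorescence loss reporting ADP formed by the decarboxylase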
# Abs 340nm – compound light absorbance at 340 nm, profiling panel, artefact control, biochemical, MLSMR library, data from PS, PMK, MK assays; compound absorbance at 340 nm, fold over control; fold change at 10 µM; 65,000 tested, under 10 active;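 active = at 10 µM dose, initial 340 nm absorbance at least 2 fold that of control wells; inactive = change under 2 fold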;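 also: initial absorbance extrapolated from kinetic A340 decline of NADH oxidation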
# NADH enzymes – inhibitors of PK/LDH coupling enzymes, profiling panel, artefact control, biochemical, MLSMR library. coupled PK/LDH NADH assays, four targets. IC50, µM (top dose mostly 10 µM), inactives show at the highest dose inhibition. hit rate 0.02% among 65,000;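 active = single-dose screening hits from any of four coupled enzyme assays that gave an IC50 when retested across doses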;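 also: the DPM-DC format reads NADH fluorescence rather than 340 nm absorbance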
# Fluor 339 460 – intrinsic fluorescence of library compounds, ex339/em460 – biochemical, MLSMR library, data from DPM-DC assay, artefact control, profiling panel. compound autofluorescence, ex339/em460 nm, NADH buffer; active compounds read high; 1 = no-compound wells, NADH background. AID 709, 2007. fluorescence fold increase at 10 µM. hit rate 5.5% among 65,000;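 active = at 10 µM, mean starting fluorescence two-fold or more over control wells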;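 also: signal is the first read of a kinetic run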
# Active calls of the source: *; i = inactive; nt = not tested or not shown; + = active, no number.
SMILES,Spn PMK inh,Spn MK inh,DPM-DC inhibit,Abs 340nm,NADH enzymes,Fluor 339 460
C=CCn1c(Cc2csc(N)n2)nnc1SCC(=O)OCC,4.0,8.0,i,0.97,3.0%,1.01
COCCNC(=O)CSc1nc2ccc(N3CCOCC3)cc2c(=O)n1CCc1ccccc1,7.0,10.0,nt,1.04,9.0%,4.1*
Cn1c(C(=O)N2COCC2(C)C)cc2c(=O)n3ccccc3nc21,10.0,8.0,nt,1.12,9.0%,5.01*
CC1=C(C(=O)N2CCOCC2)C(c2ccccc2F)C2=C(CCCC2=O)N1 (stereo not drawn),7.0,6.0,nt,1.06,4.0%,2.94*
CC(=O)Nc1cccc(Oc2cc(C#N)c(C#N)cc2N2CCCCCC2)c1,0.0,2.0,i,1.09,1.0%,1.49
Cc1ccc(OCCNC(=O)c2ccccc2N)cc1,0.0,4.0,nt,1.04,2.0%,2.11*
COC(=O)c1ccc(C(=O)OC)c(NC(=O)CCc2ccc(C)o2)c1,1.0,7.0,i,1.02,6.0%,1.41
CN1CCN(c2nc(-c3ccccc3)c3cc(Cl)ccc3n2)CC1,1.0,14.0,i,0.97,5.0%,1.79
Cc1cccn2c(=O)c3cc(C(=O)N4CCCc5ccccc54)n(C)c3nc12,12.0,2.0,i,1.02,2.0%,1.33
O=c1c2cc(N3CCOCC3)ccc2[nH]c(=S)n1Cc1ccco1,10.0,7.0,i,1.06,16.0%,3.54*
Cc1onc(-c2c(Cl)cccc2Cl)c1C(=O)Nc1ccc2c(c1)OCO2,28.0*,9.0,i,1.03,15.0%,1.12
Cc1ccc(S(=O)(=O)C2(C(=O)Nc3cccc(F)c3)CC2)cc1,8.0,15.0,i,0.93,8.0%,1.08
CN(C(=O)c1cc2nc(-c3ccco3)cc(C(F)(F)F)n2n1)C1CCCCC1,4.0,6.0,nt,1.1,5.0%,2.18*
O=C(c1cc2nc(-c3ccc(F)cc3)cc(C(F)(F)F)n2n1)N1CCCC1,9.0,6.0,+,1.05,17.0%,1.47
COC(=O)C1=CN(C2CC2)C=C(C(=O)OC)C1c1ccc(C(=O)OC)cc1,4.0,0.0,nt,1.07,2.0%,2.11*
COc1ccc(C2CC(=O)C(C=NCCN3CCOCC3)=C(O)C2)cc1 (stereo not drawn),0.0,2.0,i,0.99,1.0%,1.04
O=C(NC1=NCCS1)c1ccc(-c2ccc(Cl)cc2)o1,10.0,3.0,nt,1.31,7.0%,2.09*
CCOc1cc2[nH]c(=O)n(CC3CCC(C(=O)NCCC(C)C)CC3)c(=O)c2cc1OCC (stereo not drawn),1.0,3.0,i,1.05,1.0%,1.43
COCCCn1c2nc3ccccc3nc2c2c(=O)n(Cc3ccccc3Cl)cnc21,0.0,8.0,i,1.09,5.0%,2.87*
CCCSc1nnc(NC(=O)c2sc3nc(-c4cccs4)ccc3c2N)s1,5.0,0.0,nt,1.17,3.0%,4.49*
COC(=O)Cc1c(C)c2c(O)cc(C)cc2oc1=O,0.0,13.0,nt,1.06,7.0%,2.14*
Cc1ccc2[nH]c3c(N4CCOCC4)ncnc3c2c1,0.0,2.0,nt,1.02,2.0%,2.48*
Cn1c2ccccc2c2cnn(CC(=O)N3CCN(c4ncccn4)CC3)c(=O)c21,25.0*,2.0,i,1.05,9.0%,1.4
O=c1[nH]c(-c2ccc(Cl)cc2)nc2c1cnn2-c1ccccc1,0.0,7.0,i,1.06,7.0%,2.3*
COC(=O)c1cc(-c2c(C)oc3cc(OC)ccc3c2=O)c(C)o1,19.0,8.0,i,1.02,9.0%,1.11
SMILES,Spn PMK inh,Spn MK inh,DPM-DC inhibit,Abs 340nm,NADH enzymes,Fluor 339 460
O=C(c1ccc2ccccc2c1)N1CCN(c2ccc(O)cc2)CC1,26.0*,5.0,i,1.01,10.0%,1.01
N#Cc1c(N)nc(SCC(=O)NCCc2ccccc2)c(C#N)c1-c1cccs1,0.0,7.0,nt,1.09,4.0%,2.31*
O=c1c2[nH]c3cccc(Cl)c3c2ncn1Cc1ccncc1,1.0,12.0,i,1.02,4.0%,1.49
CCCC(=O)C1=C(O)C(C(=O)OC)C(C)(C)CC1=Nc1ccncc1 (stereo not drawn),13.0,6.0,i,1.09,9.0%,1.06
c1csc(-c2cnc3n2CCCC3)c1,0.0,6.0,i,1.05,2.0%,1.09
COC(=O)CCSCC(=O)Nc1nnc(C)s1,1.0,4.0,i,1.03,2.0%,0.96
COc1ccc(NC(=O)CSc2nnc(-c3cccs3)n2-c2ccccc2)cc1,18.0,5.0,i,0.97,8.0%,1.08
c1ccc2sc(SCc3ccc(-c4nnco4)cc3)nc2c1,30.0*,5.0,i,1.01,14.0%,1
O=C(CSc1nnc(COc2ccccc2)n1-c1ccccc1)c1cccs1,25.0*,12.0,i,1.01,12.0%,1.09
CC(C)(C)n1nnnc1C(c1cc2cc3c(cc2[nH]c1=O)OCO3)N1CCN(c2ccccc2)CC1 (stereo not drawn),6.0,2.0,+,1.06,13.0%,3.04*
CCCCN(C)C(=O)c1oc2ccc(S(=O)(=O)N3CCCCCC3)cc2c1C,10.0,0.0,i,0.97,3.0%,1.02
Cc1cc(NC(=O)c2cc(-c3ccncc3)nc3c(C)cccc23)no1,2.0,2.0,i,1.12,6.0%,2.73*
Cc1ccc(Cn2c(SCC(C)C)nc3c2c(=O)n(C)c(=O)n3C)cc1,8.0,12.0,i,0.97,4.0%,1.01
Cc1ccccc1-c1c(C)oc2cc(O)ccc2c1=O,18.0,0.0,nt,1.13,9.0%,2.21*
COc1cc2c(C#N)c(N3CCc4ccccc4C3)nc(N)c2c(N)n1,0.0,0.0,nt,1.04,0.0%,2.17*
O=C(Nc1ccc2c(c1)OCCO2)C1CCCN(S(=O)(=O)c2cnc[nH]2)C1 (stereo not drawn),5.0,1.0,i,0.98,2.0%,1
Cc1ccc(-c2nn(CC(=O)NCCN3CCOCC3)c(=O)c3ccccc23)cc1,6.0,3.0,i,1.06,3.0%,1.14
Cc1c(NC(=O)COC(=O)c2cc3c4ccccc4n(C)c3s2)c(=O)n(-c2ccccc2)n1C,6.0,2.0,i,1.23,11.0%,3.23*
O=C(C(c1ccccc1)c1ccccc1)N1CCN(Cc2ccccn2)CC1,2.0,52.0*,i,1.06,6.0%,1.04
O=C(COn1nnc2ccc(Cl)cc21)NCc1ccccc1,13.0,0.0,i,0.99,4.0%,1.08
CCCCn1ccc(=O)c2c(C(F)(F)F)nccc21,0.0,12.0,i,1.11,4.0%,1.1
CCCCn1c(=NC(=O)c2cccnc2)c(C(=O)OCC)cc2c(=O)n3ccccc3nc21,11.0,9.0,nt,1.02,10.0%,2.28*
Cc1noc2nc(-c3cccs3)cc(-c3nnc4n3CCCCC4)c12,11.0,0.0,nt,1.17,6.0%,2.07*
